# Bioassay records deposited in PubChem BioAssay by National Center for Advancing Translational Sciences (NCATS).
# KB-V1 cytotox = qHTS assay for MDR1-selective chemotherapeutics: Primary screen using the drug-selected MDR subline cells KB-V1 | KB-V1 MDR cells viability, CellTiter-Glo, 72 h | hit rate 3.4% among 400,000 | Potency, µM (top dose mostly 46.1 µM), most hits filed as cytotoxic | AID 1347076, 2019; note: nearly all actives have a fitted effect of over 60% in size
#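 Cells of the MDR subline KB-V1 are plated, dosed with compound at multiple concentrations, and incubated 72 h at 37 degrees C; CellTiter-Glo is then added and luminescence read after 10 min.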
# HT1080-NT tox = qHTS for induction of synthetic lethality in tumor cells producing 2HG: qHTS for the HT-1080-NT fibrosarcoma cell line; Potency, µM (titrated, usually from 46.1 µM), without a hit: top-dose activity, negative = less viability, actives largely listed as cytotoxic; hit rate 1.6% among 360,000; HT-1080-NT fibrosarcoma viability, CellTiter-Glo ATP luminescence, 48 h; AID 686970, 2013;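 note: NT is the 2HG producing partner of a matched IDH1 knockdown line; 0% = DMSO-treated cells and -100% = media-only wells without cells; nearly all actives have a fitted effect of over 55% in size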
#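 Fibrosarcoma NT cells, 750 per well in 5% FBS RPMI, were exposed to compound for 48 hours. Viability: CellTiter-Glo luminescence.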
# DT40 TDP1 no CPT = qHTS for Inhibitors of human tyrosyl-DNA phosphodiesterase 1 (TDP1): qHTS in cells in absence of CPT | DT40 Tdp1-/- hTDP1 cells, no CPT, ATP luminescence, 48 h | Potency, µM (titrated, usually from 46.2 µM), for inactives: at the highest dose activity change, negative = growth inhibition, usual class: inhibitors | hit rate 15% among 420,000 | AID 686978, 2013; note: nearly all actives have a fitted effect of over 55% in size
#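 Readout: luminescence from CellTiter-Glo after 30 min in the dark at RT. Cells: DT40 Tdp1-/- with stable hTDP1, 400/well. Exposure: compounds alone, ≥48 hr, 37 °C.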
# HT1080 IDH1KD tx = qHTS for induction of synthetic lethality in tumor cells producing 2HG: qHTS for the HT-1080-IDH1KD cell line | HT-1080 IDH1 knockdown viability, ATP luminescence, 48 h | Potency, µM (doses to about 46.1 µM), for the others: at the top dose activity, negative = toxicity, most hits filed as cytotoxic | hit rate 2% among 360,000 | AID 686971, 2013;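 note: 0% = DMSO wells and -100% = cell-free medium wells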
#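 HT-1080-IDH1KD cells (IDH1 knocked down), 750/well in RPMI with 5% FBS, treated with compound 48 h at 37 degrees C. Viability by CellTiter-Glo luminescence, normalised to DMSO and no-cell wells; concentration-response curves classed.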
# KB-3-1 cytotox = qHTS assay for MDR1-selective chemotherapeutics: Primary screen using the parental adenocarcinoma cell KB-3-1; KB-3-1 viability, CellTiter-Glo ATP luminescence, 72 h; Potency, µM (top dose mostly 46.1 µM), actives largely listed as cytotoxic; hit rate 1.4% among 400,000; note: nearly all actives have a fitted effect of over 60% in size
#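 Luminescent ATP read-out (CellTiter-Glo) measures survival of drug-naive KB-3-1 cells after 72 h compound exposure at 37 °C. Titration series was screened from lowest to highest concentration, with DMSO vehicle plates as background controls.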
# DT40 TDP1 CPT = qHTS for Inhibitors of human tyrosyl-DNA phosphodiesterase 1 (TDP1): qHTS in cells in presence of CPT | chicken DT40 Tdp1-/-;hTDP1 cells + 20 nM CPT, ATP luminescence, 48 h | hit rate 12% among 420,000 | AID 686979, 2013 | Potency, µM (doses to about 46.2 µM), without a hit: at the top dose activity change, negative = growth inhibition, hits mostly inhibitors; note: nearly all actives have a fitted effect of over 55% in size
#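 Chicken DT40 Tdp1-/- cells stably complemented with human TDP1 were seeded at 400 cells/well in medium containing 20 nM camptothecin, exposed to pin-transferred compounds, and grown at 37 °C for at least 48 hr. Viability was read as ATP luminescence.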
# * marks the source's active call; other numbers are inactive results; i = inactive; ? = inconclusive; . = no result shown. An excerpt weighted towards active compounds, which were near 19% of everything screened. Calls come from the whole dose curve; as a rule, active = well fitted curve in the direction sought with a large enough effect; inconclusive = small, poorly fitted or top-dose-only effect, or another doubt; inactive = no such curve, though single readings can be large; an effect the other way counts as inactive or inconclusive. Unless noted, % is set by controls: 0 for no effect and ±100 for the full control effect; potency is the fitted concentration of half-maximal effect.
SMILES,KB-V1 cytotox,HT1080-NT tox,DT40 TDP1 no CPT,HT1080 IDH1KD tx,KB-3-1 cytotox,DT40 TDP1 CPT
Cc1ccc(NC(=S)NCC2CCCO2)cc1C (stereo not given),i,17.5%,-5.7%,15.8%,i,4.5%
COc1ccc(Cn2c(C(=O)O)c(CNC3CCCC3)c3ccc(C)cc32)cc1,i,.,-21.0%,.,i,12.5%
COc1ccc(OC)c(Nc2nc(-c3cccs3)cs2)c1,?,?,-19.9%,-19.1%,i,-1.0%
O=C(Nc1ccc(F)cc1F)Nc1csc2ccccc12,i,?,23.1µM*,?,i,?
CCN(CC(=O)NCc1ccc(Cl)cc1)C(=O)c1cc(OC)cc(OC)c1,?,-0.7%,-28.2%,-16.6%,i,1.0%
Cc1n[nH]c(=O)nc1N1CCc2ccccc2C1,i,10.2%,18.4µM*,0.1%,i,-3.5%
Cc1ccccc1CNC(=O)c1cccc(NC(=O)N2CCSc3ncccc32)c1,i,.,16.4µM*,.,i,18.4µM*
COc1cc(OC)cc(C(=O)NCCN2C(=O)S/C(=C\c3cccs3)C2=O)c1,?,-18.2%,16.4µM*,-19.5%,i,16.4µM*
CCN(Cc1ccncc1)Cc1nc(CC2CC2)no1,i,2.2%,?,8.5%,i,-28.2%
CCOc1ccccc1C(=O)N(Cc1ccccc1)Cc1cc2cc3c(cc2[nH]c1=O)OCCO3,?,9.2%,23.1µM*,7.7%,i,25.9µM*
Cc1oc(-c2cc3c(cc2Cl)OCO3)nc1CN1CCCC1c1ccc(F)cc1 (stereo not given),?,-24.2%,?,-5.1%,?,0.1%
CC1=C(C(=O)N(C(C)C)C(C)C)CC(CC(=O)NCCN2CCOCC2)C(=O)N1Cc1ccc(C(C)(C)C)cc1 (stereo not given),i,-2.8%,18.4µM*,0.7%,i,?
Cc1ccc(C)c(CN2C(=O)c3ccccc3Sc3ccc(C(=O)NCCCOC(C)C)cc32)c1,.,.,20.6µM*,.,.,?
CC1Cc2cc(S(=O)(=O)CCC(=O)Nc3ccc(OC(F)(F)F)cc3)ccc2N1C(=O)C1CC1 (stereo not given),.,.,5.8µM*,.,.,7.31µM*
CSc1ncccc1C(=O)N1CCC1(C)C(=O)NC(C)C (stereo not given),i,18.9%,-0.5%,9.4%,i,0.5%
O=C(c1ccc2ccccc2c1)N1CCc2ccccc21,i,-3.5%,-10.8%,-4.2%,i,11.8%
O=C(Nc1ccc(C(F)(F)F)cc1)c1cc(S(=O)(=O)NC2CCCCCC2)ccc1F,18.4µM*,.,?,.,?,20.6µM*
COC(=O)C1=C(C)N(Cc2ccccc2)C(=NCCc2c[nH]c3ccccc23)N[C@H]1c1ccccc1,i,-16.9%,20.6µM*,-20.7%,?,?
Cc1ccc(-c2cn3c(n2)sc2cc(C(=O)NCCC4=CCCCC4)ccc23)c(C)c1,i,.,16.4µM*,.,i,16.4µM*
S=C(Nc1ccccc1)c1nc2ccccc2s1,i,-6.5%,?,0.3%,i,?
O=C(O)c1ccc(Nc2ncnc3scc(-c4ccccc4)c23)cc1,i,-2.6%,4.11µM*,-1.8%,i,2.59µM*
CN1CCCC1CCNC1C2CC3CC(C2)CC1C3 (stereo not given),i,?,16.4µM*,-8.3%,i,8.2µM*
CCOC(=O)Cn1nc(-c2ccc(Cl)cc2)ccc1=O,i,-0.5%,?,-19.7%,i,?
Cc1ccn2c(Nc3ccccc3C)c(-c3ccccc3)nc2c1,i,.,?,.,i,20.6µM*
COC(=O)c1cc(N=Nc2sc(N)nc2C)cc(C(=O)OC)c1,?,-21.4%,13µM*,?,?,?
SMILES,KB-V1 cytotox,HT1080-NT tox,DT40 TDP1 no CPT,HT1080 IDH1KD tx,KB-3-1 cytotox,DT40 TDP1 CPT
Cc1ccc(NC(=O)C(Cc2ccccc2)NS(=O)(=O)c2ccc3c(c2)CCC(=O)N3)cc1 (stereo not given),?,.,-44.2%,.,i,2.2%
COc1ccc(-c2noc(N3CCC(C(=O)Nc4cccc(OC)c4)CC3)n2)cc1,i,-6.2%,?,-17.8%,?,18.4µM*
O=C1NC[C@H](c2ccccc2)OC(=O)[C@@H](Cc2ccc(F)cc2)C/C=C\C[C@H]1CC(=O)N(CCO)Cc1ccccc1,i,?,?,?,i,8.2µM*
CCOc1ccc(S(=O)(=O)NCCC(=O)NCCc2ccc(OCC)c(OCC)c2)cc1,?,-0.1%,-14.8%,-3.5%,i,-5.6%
COc1ccc(NC(C)=O)cc1NS(=O)(=O)c1ccc2c(c1)OCCO2,i,-1.8%,4.7%,-6.0%,?,-4.3%
Cc1nn(Cc2ccc(Cl)cc2)c(C)c1NC(=O)CCCn1nc(C)c([N+](=O)[O-])c1C,?,-1.0%,?,-3.3%,i,-18.0%
COc1ccccc1N1CCN(c2cc(=O)n(Cc3ccc(F)cc3)c(=O)[nH]2)CC1,?,11.6µM*,4.61µM*,?,5.17µM*,3.66µM*
Cc1ccc(S(=O)(=O)N/N=C/c2cccc3c2OCCO3)cc1,?,5.5%,-36.7%,14.4%,i,?
Cc1ccc(N2C(=O)CC(SCC(=O)Nc3ccc(S(N)(=O)=O)cc3)C2=O)cc1 (stereo not given),i,12.1%,?,8.5%,i,?
Cc1ccc(-c2nnc(OCC3CCCO3)c3ccccc23)cc1 (stereo not given),?,-19.7%,18.4µM*,-14.0%,i,?
CCc1ccc(CNC(=O)c2ccc3c(c2)nc2n3CCC(C)C2)cc1 (stereo not given),.,.,?,.,.,-28.4%
CCOC(=O)C1CCN(C(=O)CN2c3ccc(C(C)C)cc3-c3ccccc3S2(=O)=O)CC1,i,.,?,.,i,20.6µM*
NC(=O)C(c1ccc(Cl)cc1)c1ccc(Sc2ccc(Cl)cc2)nn1 (stereo not given),i,?,16.4µM*,-25.0%,i,?
COc1cccc(CN(C)C(=O)CCN(c2ccccc2)S(=O)(=O)c2ccc(C)cc2)c1OC,i,-15.4%,16.4µM*,-19.5%,i,25.9µM*
Cc1ccc(Nc2c(-c3ccccn3)nc3cccc(C)n23)cc1,6.51µM*,11.6µM*,2.06µM*,7.31µM*,5.17µM*,2.59µM*
CC1CCCCN1C(=O)C1CCN(c2nc(-c3ccccc3)nc3c2CCC3)CC1 (stereo not given),i,-1.1%,14.6µM*,10.6%,20.6µM*,20.6µM*
